Hsp70 act: switches on Hsp70 transcription | activation, % at 10 µM | HeLa Hsp70 promoter luciferase reporter, luminescence; scaled: vehicle 0, proteasome-inhibitor control 100% | hit rate 0.04% among 200,000;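 active means activation above the mean across all tested compounds plus 3 SD, cutoff set per campaign, cut at about 5.5% in these data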
STAT1 act: increases IFN-gamma driven STAT1 reporter signal. NIH 3T3 STAT1-luciferase reporter, luminescence; 100% = IFN-gamma alone, no compound. activation (% of control), % at 5.5 µM. hit rate 2.6% among 200,000. AID 932;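 active means activation above the screen-wide mean activation plus 3 SD, cut at about 130% in these data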
Wee1 stabilizer: inhibitors of human Wee1 degradation. P30291. HeLa Luc-Wee1K328M stability, luciferase luminescence; 100% = proteasome inhibitor MG132 effect. reporter increase, % at 5 µM. hit rate 1.2% among 220,000;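 active means activation above the mean of all tested compounds plus 3 SD, set per screening run, cut at about 8.8% in these data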;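 further: cells exposed to compound for 20 h before luminescence read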
Target sequence (P30291 whole entry K328M): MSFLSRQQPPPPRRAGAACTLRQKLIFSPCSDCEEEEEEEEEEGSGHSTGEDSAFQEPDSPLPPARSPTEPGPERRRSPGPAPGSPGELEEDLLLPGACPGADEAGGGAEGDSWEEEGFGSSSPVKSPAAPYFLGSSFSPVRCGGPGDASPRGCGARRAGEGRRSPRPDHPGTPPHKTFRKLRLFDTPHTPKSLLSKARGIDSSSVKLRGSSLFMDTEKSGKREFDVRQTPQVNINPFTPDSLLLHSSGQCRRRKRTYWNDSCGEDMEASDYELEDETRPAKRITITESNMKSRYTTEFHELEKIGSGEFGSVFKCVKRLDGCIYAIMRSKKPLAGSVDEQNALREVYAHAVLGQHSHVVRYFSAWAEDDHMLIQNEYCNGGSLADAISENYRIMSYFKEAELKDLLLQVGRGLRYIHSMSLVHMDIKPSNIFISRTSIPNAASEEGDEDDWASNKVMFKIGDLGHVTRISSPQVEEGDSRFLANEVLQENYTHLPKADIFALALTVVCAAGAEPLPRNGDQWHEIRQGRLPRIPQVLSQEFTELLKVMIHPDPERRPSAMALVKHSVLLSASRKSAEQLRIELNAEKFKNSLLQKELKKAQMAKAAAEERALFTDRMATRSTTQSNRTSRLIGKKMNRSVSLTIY
APP transl inh: APP translation inhibition | SH-SY5Y APP 5'UTR-luciferase reporter, luminescence | inhibition, % at 2 µM | hit rate 0.82% among 190,000;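 active means inhibition above a set limit, derived from the sample mean plus 3 SD, cut at about 45% in these data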
APP 5'UTR act: APP 5'UTR luciferase reporter activation; SH-SY5Y APP 5'UTR luciferase reporter, luminescence; zero percent = DMSO vehicle wells; activation, % at 2 µM; hit rate 1% among 190,000; AID 1276;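 active means activation above a set limit, based on mean plus 3 SD of controls, cut at about 140% in these data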
NF-kB expr up: compounds increasing NF-kB expression in human neuronal cells; NF-kB reporter expression; hits give high values; fold change at 12.5 µM; hit rate 1.6% among 190,000; AID 1239; in the data active means fold change above about 3.3
Hits are given with their value; i = inactive; nt = no result given; ! = not active in a repeat. Hits are enriched below; roughly 4.8% of the tested compounds scored in any of these assays.

SMILES	Hsp70 act	STAT1 act	Wee1 stabilizer	APP transl inh	APP 5'UTR act	NF-kB expr up
Cc1noc(NC(=O)c2c(-c3c(Cl)cccc3Cl)noc2C)c1[N+](=O)[O-]	nt	nt	8.9	nt	nt	nt
COc1ccc(/C=C/CN2CCCC(C(=O)c3ccc(OC)c(F)c3)C2)cc1 (configuration not stated)	i	i	9.1	i	i	i
CCC(C)(C)c1ccc2c(c1)C(=O)c1ccccc1C2=O	i	i	i	i	181.9	i
COc1ccc(NC(=O)c2csc3c2CCCCC3)c(OC)c1	i	i	i	i	i	i
Cc1ccccc1NC(=O)Cn1cccc1	i	i	i	i	i	i
COc1cc(C2C(C#N)=C(N)Oc3cc(N)ccc32)cc(OC)c1OC (configuration not stated)	i	i	i	95	i	3.7
Cc1cc(Br)ccc1SCC(=O)OCC(=O)NC(C)c1ccccc1 (configuration not stated)	i	i	i	i	i	i
Cc1ccc(C(=O)OCn2ncc(Cl)c(Cl)c2=O)cc1	88	i	i	92	i	i
CC(=O)Nc1ccc(/C(C)=N/NC(=O)c2ccncc2)cc1	i	i	i	i	i	i
O=c1cc(Nc2ccc3c(c2)OCCO3)[nH]c(=O)n1-c1ccc(Cl)cc1	i	i	i	i	i	i
CSC1=N/C(=C\c2cccnc2)C(=O)N1c1ccccc1	i	i	i	i	i	i
Cc1cc(C)c(C)c(OCc2nc(-c3cccnc3)no2)c1	i	i	i	i	i	i
O=C1CNC(=S)N1Cc1ccccc1	i	i	9.5	i	i	i
CCOC(=O)c1ccccc1NC(=S)N1CCC(C)CC1	i	i	i	i	i	i
Cc1nnc2ccc(N3CCN(C(=O)c4ccccc4)CC3)nn12	i	i	i	i	i	i
O=C(Nc1ccc(-c2nc3cc(Cl)ccc3o2)cc1)C1CCCO1 (configuration not stated)	i	150	i	i	i	i
CCOc1ccc(N=C(C)C2=C(O)c3ccccc3C2=O)cc1	nt	nt	i	nt	nt	nt
O=C(COC(=O)Cc1n[nH]c(=O)c2ccccc12)Nc1ccc(Cl)cc1F	i	i	8.9	i	i	i
Cc1ccc(NC(=O)N2CCCN(Cc3ccc(F)cc3)C2)cc1C	i	i	i	i	i	i
CCCCNC(=O)CNC(=S)N(Cc1ccccc1F)C1CCCCC1	i	i	9.1	i	i	i
COc1cccc(NC(=O)COc2ccccc2C(N)=O)c1	i	134	i	i	i	i
Cc1ccccc1NC(=S)C1=C(O)c2sccc2N(C)S1(=O)=O	i	i	i	i	i	i
Cc1cccc(Nc2nc(N)nc(-c3oc4ccccc4c3C)n2)c1	nt	nt	i	nt	nt	nt
Clc1ccccc1/C=N/NC1=Nc2cccc3cccc1c23	i	180	i	i	171	i
OC1CCCCC1Sc1nc2ccccc2s1 (configuration not stated)	i	130	i	i	i	i
SMILES	Hsp70 act	STAT1 act	Wee1 stabilizer	APP transl inh	APP 5'UTR act	NF-kB expr up
COc1ccccc1NC(=O)COc1ccc(CO)cc1Cl	i	132.9	i	i	i	i
Cc1ccc2nsnc2c1NC(=O)c1ccc(-c2cc(Cl)ccc2Cl)o1	i	128.8	i	i	i	i
COc1cc(OC)cc(C(=O)NC(=S)Nc2nc(-c3cc4ccccc4o3)cs2)c1	nt	nt	i	nt	nt	nt
CCOC(=O)c1c(CSC(=N)N)n(-c2ccc(C)cc2)c2cc(Br)c(OC(C)=O)cc12	i	i	9.4	i	i	i
COCCNC(=O)/C(C#N)=C/c1ccc(OCc2ccccc2)cc1	i	i	i	i	i	i
O=C(COC(=O)COc1ccccc1)NC1CCCc2ccccc21 (configuration not stated)	i	i	i	i	i	i
NNC(=O)c1ccc(COc2cccc3ccccc23)cc1	i	i	i	i	i	i
CC1CCCC(C)N1Cc1cn2ccccc2n1 (configuration not stated)	i	i	i	i	i	i
CN(Cc1ccccc1)c1ncnc2c1cnn2-c1ccccc1	i	150	i	i	i	4.7
COc1ccc(-n2cnc3sc(-c4ccccc4)cc3c2=O)cc1	i	149	i	i	i	3.5
CCOC(=O)c1c(COc2ccccc2)oc2ccc(O)cc12	i	i	i	i	i	i
CCOc1ccccc1N(CC(=O)NCCSc1ccccc1)S(C)(=O)=O	i	i	9.1	i	i	i
Clc1ccc(-c2nc(Cc3ccccc3)no2)cc1	i	i	i	i	i	i
COc1cccc2sc(NN)nc12	i	i	i	i	i	i
COc1cc(C(=O)OC(C)C(=O)Nc2ccc3c(c2)OCO3)ccc1OCc1c(C)noc1C (configuration not stated)	i	i	i	i	i	i
Cc1ccc2[nH]c3c(c2c1)CC/C(=C/c1ccccc1)C3=O	i	i	i	i	i	i
COc1ccc(C2C(C#N)=C(N)Oc3c2sc2nc(C)cc(C)c32)cc1 (configuration not stated)	i	i	10	i	i	i
COc1ccc(-c2cn3ccccc3n2)cc1OC	i	130	i	i	i	i
N#CCn1cnc2sc(-c3ccccc3)cc2c1=O	i	i	i	i	i	i
CCOC(=O)CC(=O)CSc1ncnc2c1cnn2-c1ccccc1	i	143	i	i	i	3.8
CN(C)/C=C/C(=O)c1ccc(Cl)s1	i	i	i	i	i	i
CN(C)/C=C/C(=O)c1cnc(-c2ccc(Cl)cc2)s1	i	133	i	i	i	3.9
O=C(O)c1ccc(/C=N/Nc2nc3ccccc3[nH]2)cc1	nt	nt	i	nt	nt	nt
COc1ccccc1CNC(=O)CSc1nn2c(=O)c(C(C)(C)C)nnc2s1	i	i	i	i	i	i
N#Cc1nc(-c2ccco2)oc1N1CCc2ccccc2C1	i	i	i	i	i	i
SMILES	Hsp70 act	STAT1 act	Wee1 stabilizer	APP transl inh	APP 5'UTR act	NF-kB expr up
Cc1ccc(/C=C/C(=O)c2nc3ccccc3[nH]2)cc1	i	i	i	i	i	i
COc1ccc2nc(NC(=O)CSc3nc(C)cc(=O)[nH]3)sc2c1	i	i	i	60	i	i
CCCc1cc(=O)n2[nH]c(-c3ccccc3)cc2n1	i	134	i	i	i	i
COc1ccc(C(=O)Oc2c(CN3CCOCC3)cc(Cl)c3cccnc23)cc1	i	i	i	i	i	28
Cc1cccc(OCC(=O)Nc2cccc(-c3nnc(-c4ccccc4)o3)c2)c1C	i	130	i	i	i	i
Cc1cccc(CS(=O)(=O)c2nnc([C@H](Cc3ccccc3)NC(=O)OC(C)(C)C)o2)c1	i	i	i	72	i	i
c1ccc(COc2ccc(OCCOCCn3cncn3)cc2)cc1	i	i	i	i	154.1	3.62
CC(C)c1ccc(/C=C/c2ccc(=O)n(C)n2)cc1	i	131	i	i	i	7.5
CCc1ccc(N/C(N)=N/c2nc(CSc3ccccn3)cc(=O)[nH]2)cc1	i	i	i	i	i	i
Nc1ccc(Nc2nc(-c3cc4ccccc4oc3=O)cs2)cc1	i	144.2	i	i	i	8.98
Cc1ccc2[nH]c3c(NCCN4CCOCC4)ncnc3c2c1	i	i	i	i	i	i
Cc1ccn2cc(-c3ccc(NC(=O)c4ccco4)cc3)nc2c1	i	135	i	i	139	i

Bioassay records deposited in PubChem BioAssay by several laboratories.
